Consider 46 compounds from PubChem BioAssay AID2685 (National Center for Advancing Translational Sciences (NCATS), 2010).

About 2,100 (0.66%) of roughly 320,000 compounds were called active. Roughly 53% stayed inconclusive and do not appear here. Calls follow the shape of the dose curve; as a rule, active = well fitted inhibition curve with a large enough effect in the signal ratio, with a control signal flat (not every such curve was filed as active); inconclusive = small, poorly fitted or top-dose-only effect, or effect the other way, or a change in a side signal; inactive = flat fitted curve, though single readings scatter; the % refers to the signal ratio. The full list was thinned out, with actives kept by preference.
Potency is read from the fitted curve at half-maximal effect.

A short description of this experiment: qHTS Assay for Lipid Storage Modulators in Drosophila S3 Cells.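 As to cell number change: cells counted by Cell Tracker Red CMTPX staining in the red channel.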 As to lipid storage change, negative = inhibition: % is scaled to controls: 0 for no effect and ±100 for the full control effect. Particulars: BODIPY lipid droplet fluorescence, 18-24 h, cells fed with added oleic acid; cell number change: measured here: cell count max response; series mostly up to 46.1 µM; lipid storage change, negative = inhibition: at the top concentration. The procedure, abridged:
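Laser-scanning cytometry quantifies lipid droplet accumulation (500–530 nm total intensity; droplet/cell object ratio) in oleic acid-fed (400 uM added) Drosophila S3 cells treated with a concentration series. 20 uM Triacsin C defined 100% inhibition.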
For orientation: In qHTS, concentration-response curves come from the screen itself.
For `CCOC(=O)C(=O)NNc1ccc(Cl)cc1`, the “lipid storage change, negative = inhibition” value was 7.67% (inactive) and the cell number change was 0.213%.

Turning to `O=c1cc2c(n[nH]1)CCCC2`, the Potency is 0.58 µM (active) and the cell number change is -2.03%.

As for `COCCn1c(Cc2ccccc2)nnc1SCC(=O)Nc1cc(C)on1`, the outcome was inactive.

In the case of `O=C(Nc1nnc(Cc2ccc(F)cc2)s1)Nc1ccccc1F`, the outcome was inactive and the cell number change is -6.61%.

`Nc1nc(-c2ccccc2)c(-c2ccc([N+](=O)[O-])cc2)s1`: the compound was called inactive and the cell number change was 0.729%.

Turning to `Cc1c(Cl)cccc1NC(=S)N1CCC(N(C)CC2CCCO2)CC1` (stereo unspecified), the “lipid storage change, negative = inhibition” value was 5.5% (inactive) and the cell number change was 7.58%.

As for `O=C(CSc1ncccn1)Nn1cnnc1`, the Potency is 7.31 µM (active) and the cell number change was -0.567%.

Regarding `COc1ccccc1CCC(=O)Nc1cccc(S(=O)(=O)N2CCOCC2)c1`, the “lipid storage change, negative = inhibition” value is 16.2% (inactive) and the cell number change is 12.7%.

As to `O=C(NCCO)c1cccc(Cl)c1`, the Potency is 25.9 µM (active) and the cell number change is -4.89%.

For `CCOC(=O)C1CCN(CC(O)COCc2ccccc2)CC1` (stereo unspecified), the “lipid storage change, negative = inhibition” value was 10.2% (inactive) and the cell number change came out at 4.71%.

In the case of `CCOC(=O)C(=O)NC(C)CCc1ccccc1` (stereo unspecified), the “lipid storage change, negative = inhibition” value was -6.25% (inactive) and the cell number change is -12.3%.

Take `O=c1cc(N2CCc3ccccc3C2)[nH]c(=O)n1-c1ccc(Br)cc1`: the compound was called inactive.

On to `CCC(C)(C)NC(=O)CN(Cc1ccc2c(c1)OCO2)C(=O)CCC(=O)Nc1ccccn1`, for which the “lipid storage change, negative = inhibition” value is -29.1% (inactive).

As to `COc1ccc(CNC(=O)CN(Cc2ccc(Cl)cc2)S(=O)(=O)c2ccccc2)cc1`, the Potency was 20.6 µM (active) and the cell number change was 26.1%.

As to `COc1cc(C(=O)NCCc2ccc(F)cc2)c([N+](=O)[O-])cc1OC`, the call was inactive.

As to `COc1ccccc1OCCNC(=O)c1cc(=O)[nH]c2ccccc12`, the “lipid storage change, negative = inhibition” value is 8.99% (inactive) and the cell number change worked out at 13.3%.

In the case of `CCOC(=O)c1c(NC(=O)CSc2nnc(C)s2)sc2c1CCCCC2`, the “lipid storage change, negative = inhibition” value is -31.7% (inactive) and the cell number change turned out to be -12.5%.

Consider `O=C(CCN1C(=O)NC2(CCCC2)C1=O)Nc1cccc(S(=O)(=O)N2CCOCC2)c1`, for which the “lipid storage change, negative = inhibition” value is -1.8% (inactive) and the cell number change was 2.63%.

For the compound `O=C(CN(Cc1ccccc1)S(=O)(=O)c1ccccc1)N/N=C/c1ccc([N+](=O)[O-])cc1`, the “lipid storage change, negative = inhibition” value was 13.5% (inactive) and the cell number change stood at -4.65%.

Take `C/C=C/C(=O)N1CC2(CC(c3cccc(NC(=O)CCCCC)c3)=NO2)C[C@H]1C(N)=O` (stereo partly specified): the “lipid storage change, negative = inhibition” value is 5.76% (inactive) and the cell number change worked out at 7.84%.

As for `Cc1cc(C(=O)N(C)Cc2c(F)cccc2Cl)c2ccccc2n1`, the Potency is 5.17 µM (active) and the cell number change is -7.26%.

Turning to `Cc1cccc(NC(=O)C(c2ccccc2Cl)N2CCOCC2)c1` (stereo unspecified), the “lipid storage change, negative = inhibition” value is 2.74% (inactive) and the cell number change amounted to 14.2%.

Take `COc1ccccc1CCC(=O)OCC(=O)Nc1cc(C)nn1-c1ccccc1`: the “lipid storage change, negative = inhibition” value is 17.4% (inactive) and the cell number change was 9.67%.

`Cc1ccc(C(=O)Nc2cccc(C(=O)NC3CCCC3)c2)cc1`: the Potency was 14.6 µM (active) and the cell number change is 21.4%.

With `Cc1nc(C(C)NC(=O)CCc2nnc(-c3ccsc3)o2)cs1` (stereo unspecified), the “lipid storage change, negative = inhibition” value is 11.3% (inactive) and the cell number change is -5.47%.

Regarding `CCCOc1ccc(N2C(=O)CC(NCCc3ccc(S(N)(=O)=O)cc3)C2=O)cc1` (stereo unspecified), the “lipid storage change, negative = inhibition” value is 1.73% (inactive) and the cell number change was 11.4%.

Turning to `CCc1ccc(C(=O)c2cnc3ccc(OC)cc3c2N2CCN(CC)CC2)cc1`, the “lipid storage change, negative = inhibition” value was -4.3% (inactive) and the cell number change was determined as -13.9%.

In the case of `COc1ccc(C(=O)NNC(=S)NC(=O)c2ccco2)cc1`, the “lipid storage change, negative = inhibition” value was -27% (inactive) and the cell number change came to 1.44%.

With `COc1ccccc1NC(=O)C1=C(C)Nc2nnnn2C1c1cc(Br)ccc1OC` (stereo unspecified), the result was inactive and the cell number change was 1.78%.

Consider `Cc1nc2sc3c(c2c(=O)o1)CCCC3`, for which the Potency is 29.1 µM (active) and the cell number change was 5.3%.

As to `COc1ccc(C(CC(=O)O)NS(=O)(=O)c2ccc(C)cc2)cc1OC` (stereo unspecified), the compound was called inactive and the cell number change worked out at -5.13%.

In the case of `CCN(Cc1ccccc1)C(c1ccncc1)c1nnnn1C(C)(C)C` (stereo unspecified), the “lipid storage change, negative = inhibition” value was 8.87% (inactive) and the cell number change was determined as 1.49%.

For the compound `CCc1cc(C(=O)N2CCN(S(=O)(=O)c3cc(C)ccc3C)CC2)sc1C`, the Potency was 20.6 µM (active) and the cell number change is -8.23%.

As for `CN1C(C(=O)NCc2ccco2)CC2Cn3c(nc4cc5ccccc5cc43)C21` (stereo unspecified), the “lipid storage change, negative = inhibition” value is 11.7% (inactive) and the cell number change was 2.89%.

Regarding `Cc1c(NC(=O)c2ccc(N(C)S(=O)(=O)c3ccccc3)cc2)c(=O)n(-c2ccccc2)n1C`, the “lipid storage change, negative = inhibition” value was 3.31% (inactive) and the cell number change amounted to 0.409%.

For the compound `CCOC(=O)c1c(C)[nH]c(C(=O)COC(=O)c2oc3ccc(OC)cc3c2C)c1C`, the call was inactive and the cell number change came to -6.84%.

Regarding `O=C(COc1ccc([N+](=O)[O-])cc1)Nc1ccc(NC(=O)c2ccccc2)cc1`, the “lipid storage change, negative = inhibition” value was 8.49% (inactive) and the cell number change was determined as -8.36%.

Regarding `CC(=O)c1ccc(NC(=S)N2CCC(Cc3ccccc3)CC2)cc1`, the “lipid storage change, negative = inhibition” value was -2.69% (inactive) and the cell number change worked out at -2.62%.

Consider `CC1CCC(NC(=O)COC(=O)c2cccnc2Cl)CC1` (stereo unspecified), for which the “lipid storage change, negative = inhibition” value was -3.37% (inactive).

For `CCOC(=O)C1CCN(CC(=O)c2c(C)[nH]c3ccccc23)CC1`, the compound was classed as inactive.

For the compound `Cn1c(SCc2cc(=O)[nH]c(C(C)(C)C)n2)nnc1C(F)(F)F`, the “lipid storage change, negative = inhibition” value was 10.1% (inactive) and the cell number change was -1.02%.

In the case of `COc1ccc(C(=O)Nc2ccc(NC(C)=O)cc2)cc1S(=O)(=O)N1CCCCC1C` (stereo unspecified), the “lipid storage change, negative = inhibition” value was -18.6% (inactive) and the cell number change came to -5.58%.

For the compound `O=C(O)c1cc(-c2ccc(Cl)c(Cl)c2)n(-c2ccc(F)cc2)n1`, the “lipid storage change, negative = inhibition” value was 1.09% (inactive) and the cell number change was found to be 20.6%.

For the compound `COc1ccc(N2C(=O)CN(Cc3ccc(OC)c(OC)c3)C2=S)cc1`, the “lipid storage change, negative = inhibition” value was -2.11% (inactive) and the cell number change was 10.4%.

With `CC(c1ccc(O)cc1)(c1ccc(O)cc1)c1ccc(CCBr)cc1`, the “lipid storage change, negative = inhibition” value was -11.7% (inactive) and the cell number change is -16%.

As for `COc1cccc(C2/C(=C(/O)c3ccc4c(c3)CC(C)O4)C(=O)C(=O)N2CC2CCCO2)c1` (stereo unspecified), the result was inactive and the cell number change was 14.4%.
